Reference: PMC4336329 (PLoS ONE, 2015)
Out of some 310,000 compounds screened, about 14,000 (4.5%) showed an effect of 50% or more. The effect is printed as a negative number. Shown is part of a subset that was picked to be rich in strong results.

The compounds below were run against human ether-à-go-go-related gene (hERG) potassium channel (human, UniProt Q12809) (assay: primary screen, population patch clamp on CHO cells stably expressing hERG; higher = less effect of the substance).
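Also: peak tail current of the secondary pulse compared with the same well before compound.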

Sequence of human ether-à-go-go-related gene (hERG) potassium channel (Q12809 whole entry, looked up): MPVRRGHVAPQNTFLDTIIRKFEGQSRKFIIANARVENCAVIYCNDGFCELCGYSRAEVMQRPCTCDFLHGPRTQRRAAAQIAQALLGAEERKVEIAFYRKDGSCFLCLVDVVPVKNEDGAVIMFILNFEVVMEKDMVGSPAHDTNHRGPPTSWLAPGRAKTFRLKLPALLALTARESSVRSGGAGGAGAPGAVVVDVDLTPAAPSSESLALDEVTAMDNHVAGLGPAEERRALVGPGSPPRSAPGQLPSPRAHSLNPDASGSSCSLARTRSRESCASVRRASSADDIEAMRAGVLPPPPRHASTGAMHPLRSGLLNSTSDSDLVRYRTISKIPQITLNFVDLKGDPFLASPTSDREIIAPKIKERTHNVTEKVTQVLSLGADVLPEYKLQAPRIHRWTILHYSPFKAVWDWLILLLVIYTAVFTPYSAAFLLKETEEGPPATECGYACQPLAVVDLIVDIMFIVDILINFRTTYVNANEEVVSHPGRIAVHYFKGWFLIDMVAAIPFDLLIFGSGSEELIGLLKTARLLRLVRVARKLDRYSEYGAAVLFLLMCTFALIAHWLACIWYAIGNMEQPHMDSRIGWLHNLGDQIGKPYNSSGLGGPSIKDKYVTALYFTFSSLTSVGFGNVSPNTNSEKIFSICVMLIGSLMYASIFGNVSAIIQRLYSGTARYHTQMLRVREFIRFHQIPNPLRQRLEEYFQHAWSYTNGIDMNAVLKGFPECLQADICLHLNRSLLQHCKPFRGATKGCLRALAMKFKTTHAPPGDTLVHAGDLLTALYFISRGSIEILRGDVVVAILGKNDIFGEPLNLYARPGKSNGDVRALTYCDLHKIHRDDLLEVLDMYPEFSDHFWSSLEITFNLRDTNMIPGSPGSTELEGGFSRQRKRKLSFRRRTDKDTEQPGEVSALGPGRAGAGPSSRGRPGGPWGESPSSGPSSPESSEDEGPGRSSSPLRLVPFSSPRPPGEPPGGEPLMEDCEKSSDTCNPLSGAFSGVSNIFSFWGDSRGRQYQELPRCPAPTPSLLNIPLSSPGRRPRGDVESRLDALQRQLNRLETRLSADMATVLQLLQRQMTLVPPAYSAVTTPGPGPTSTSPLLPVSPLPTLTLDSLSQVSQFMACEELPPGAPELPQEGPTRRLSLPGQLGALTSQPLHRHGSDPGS

Row | SMILES | hERG current change (%, negative = inhibition) at 10uM [%]
1 | COc1ccc(-c2csc(NC(=O)c3ccccc3NS(=O)(=O)c3ccc(F)c(F)c3)n2)cc1 | 19.3
2 | CCOc1ccc(S(=O)(=O)N2CCC(C(=O)N3CCN(c4ccccc4)CC3)CC2)cc1 | -18
3 | COc1ccc(C(=O)NCC(=O)N/N=C/C(C)=C/c2ccccc2)cc1OC | -1.63
4 | O=C(NCc1ccccc1)/C(=C/c1ccccc1)NC(=O)c1ccco1 | -24.6
5 | Cc1cc2c(ncn2C(C)C)c(N)c1C | -9.87
6 | O=C(NCCCc1ccccc1)C1CCN(S(=O)(=O)c2ccc(F)cc2)CC1 | -60.7
7 | C=CCOc1ccccc1CN1CCC(Cc2ccccc2)CC1 | -70.3
8 | COc1ccc(-c2c(C)n([O-])c3c([n+]2=O)CCCC3)c(OC)c1 | 6.26
9 | CCc1ccc(-c2cc3c(=O)n(CC(=O)NCCCN4CCN(C)CC4)ncn3n2)cc1 | -4.24
10 | O=c1c2c(nc3c(-c4ccccc4)c[nH]n13)CCC2 | 10.9
11 | CCN(CC)CCNC(=O)c1cn(CC)c2ccc(S(=O)(=O)N3CCc4ccccc4C3)cc2c1=O | -59.4
12 | C=CCO/N=C/C1C(=O)CC(C)(C)CC1=O | 10.9
13 | CCn1c(Cc2cccs2)nnc1SCC(=O)NC1CC1 | -1.49
14 | CCC1Oc2ccccc2N(CC(=O)NCCCN2CCN(CC)CC2)C1=O (stereo not drawn) | 2.97
15 | COc1ccc(C(=O)NCc2ccc(N3CCN(C(=O)OC(C)(C)C)CC3)cc2)cc1 | -12.7
16 | COc1ccc(C(CC(=O)N2CCCCC2)C(C)C)cc1 (stereo not drawn) | 15.8
17 | NS(=O)(=O)c1ccc(CCNC(=O)CSc2nc3ccccc3c(=O)n2CCC(=O)N2CCCCC2)cc1 | 19.8
18 | CN(C)Cc1nc2ccccc2c(=O)n1Cc1nc(-c2cccc([N+](=O)[O-])c2)cs1 | -36.9
19 | CN1CCN(c2ccc(Cl)cc2NC(=O)c2ccc(=O)n(C)n2)CC1 | -58.3
20 | CCOc1cc(C(=O)N2CCC(CC3CC(c4ccccc4)=NO3)(C(=O)NCc3ccc(OC)cc3)CC2)cc(OCC)c1OCC (stereo not drawn) | -8.88
21 | O=S(=O)(NCCCc1ccccc1)c1ccccc1 | 10.3
22 | COc1cccc(NC(=O)CSc2nnc(Cc3cccn3C)n2-c2ccc(F)cc2)c1 | -15.5

Row | SMILES | hERG current change (%, negative = inhibition) at 10uM [%]
23 | COc1ccc(NC(=O)CNC(=O)Cc2cccc3ccccc23)c(OC)c1 | 2.01
24 | CC(C)C(CCN1C(=O)CCC1=O)C1CCOC(C)(C)C1 (stereo not drawn) | 4.36
25 | c1ccc(Nc2c(-c3ccco3)nc3ccccn23)cc1 | 9.75
26 | CS(=O)(=O)c1ccc(C(=O)N2CCN(Cc3ccccc3)CC2)cc1 | -55
27 | CCn1c(=O)c2c(nc(SCC(=O)NCC3CCCO3)n2C)n(C)c1=O (stereo not drawn) | -0.794
28 | CCOC(=O)N1CCN(CCC(=O)c2ccc(OC)cc2)CC1.Cl | -18.2
29 | Nc1ncc(Br)cc1S(=O)(=O)NCCC(=O)N1CCN(c2ncccn2)CC1 | -25.6
30 | O=C(c1ccco1)N1CCN(Cc2cc(=O)c(OCc3cccc(F)c3)co2)CC1 | -76.4
31 | CN1CCN(c2ccc([N+](=O)[O-])c(Sc3nncn3C)c2)CC1 | -9.71
32 | CCOC(=O)C1C(c2ccc(Cl)cc2)NC(=S)NC1(O)C(F)(F)F (stereo not drawn) | 16.7
33 | CCOC(=O)N1CCN(c2nc3ccccc3nc2C(C#N)C(=O)NCCc2ccccc2)CC1 (stereo not drawn) | 7.98
34 | COc1ccc(C)cc1NC(=O)c1ccc(NC(=O)CC2SC(N3CCCC3)=NC2=O)cc1 (stereo not drawn) | 18.2
35 | COc1ccc(OC)c(CNc2ccc([N+](=O)[O-])cc2C)c1 | 3.55
36 | CCCCN(C)CCN1C(=O)C2C(C(=O)Nc3ccc(Cl)cc3)C3C=CC2(O3)C1C(=O)NC1CCCCC1 (stereo not drawn) | -70.2
37 | CCn1c(SCC(=O)N2CCCc3ccccc32)nc2ccccc2c1=O | -18.7
38 | Cc1cc(C)n(-c2nncn2/N=C/c2ccccc2F)n1 | 3.06
39 | O=C(NCCCn1ncc2ccccc21)c1cc(COc2c(F)cccc2F)on1 | 6.73
40 | Clc1ccc2nc(-c3ccc(Br)s3)cn2c1 | 8.14
41 | Cc1ccc(Nc2ncc3c(n2)CC(C)(C)CC3=O)cc1 | -10
42 | Cc1cc(NC(=O)CSc2nc3c(sc4ccccc43)c(=O)n2CCCN2CCOCC2)n[nH]1 | 2
43 | O=C(OCC(=O)N1CCN(C(=O)c2ccco2)CC1)c1ccccc1C(=O)c1ccccc1 | -34
44 | Cc1cc(C)n2nc(C(=O)N3CCCC(Nc4ccc(F)c(F)c4)C3)cc2n1 (stereo not drawn) | 5.05

Row | SMILES | hERG current change (%, negative = inhibition) at 10uM [%]
45 | O=C(CCC(=O)NNC(=O)COc1ccc(Br)cc1Br)NCc1ccccc1 | 16.9
46 | O=C(Nc1ccccc1C(=O)Nc1ccccc1)c1cccs1 | -0.413
47 | CCOc1ccc(NC(=S)NCCCN2CCOCC2)cc1 | 10.7
48 | CCOC(=O)N1CCN(c2c(NCc3ccc(Cl)cc3)c(=O)c2=O)CC1 | -17
49 | COc1ccc(CCN(Cc2cc3ccc(C)cc3n3nnnc23)C(C)=O)cc1OC | -32.7
50 | CCN(CC)C(=O)CSc1nc2ccccc2c(=O)n1CC | -1.18
51 | CCn1ncc(CN2CCCC(C(=O)c3cccc(OC(C)C)c3)C2)c1C (stereo not drawn) | -19.8
52 | Cn1c(/C(C#N)=C2/CCCCCN2)nc2ccccc21 | -12.5
53 | CN(CC(=O)N1CCN(c2ccccn2)CC1)S(=O)(=O)c1ccc(Cl)cc1 | -46.2
54 | O=C(c1ccc(Br)cc1)N1CCC(C(=O)N2CCN(Cc3ccccc3)CC2)CC1 | -60.1
55 | CS(=O)(=O)c1nc(S(=O)(=O)c2ccc(Cl)cc2)c(N2CCC(O)CC2)s1 | -13.9
56 | O=C(CN1CCN(C(=O)c2ccccc2)CC1)Nc1ncc(Br)cc1Br | -78.1
57 | CSc1ncc(C(=O)Nc2cccc(Cl)c2)c(C)n1 | 10.9
58 | O=C(COC(=O)/C=C/c1ccc(Cl)cc1Cl)Nc1cc(C(F)(F)F)ccc1N1CCOCC1 | 8.56
59 | Cn1c(=O)c2c(nc(N3CCOCC3)n2CCSc2ncccn2)n(C)c1=O | 0.639
60 | CCN(CC)CC(O)COC(c1ccccc1)c1ccccc1 (stereo not drawn) | -57.8
61 | CCOC(=O)Cc1csc(NC(=S)NC(=O)c2ccc(F)cc2)n1 | 11.9
62 | CCOC(=O)C1CCN(C(=O)c2sc3nc(-c4ccc(F)cc4)cn3c2C)CC1 | -60.5
63 | CC(C)C(C(=O)O)N1C(=O)/C(=C/c2cccn2C)SC1=S (stereo not drawn) | -0.129
64 | COc1cc(CNC2CCCC2)c(Br)cc1OCc1ccccc1.Cl | -72.1
65 | O=C(Nc1ccccc1N1CCCC1)c1cccnc1 | -0.385
66 | c1ccc(-c2cnc(-c3ccccc3)nc2)cc1 | 13.4

Row | SMILES | hERG current change (%, negative = inhibition) at 10uM [%]
67 | OCC1(CCOc2ccccc2)CCN(Cc2ccncc2)CC1 | -41.5
68 | Cc1c(C(=O)N(Cc2ccco2)Cc2cccs2)oc2ccccc12 | -34.2
69 | COc1ccc(CN2CCN(C(=O)c3ccc(F)cc3)CC2)c(OC)c1.O=C(O)C(=O)O | -44.3
70 | CCOc1cccc(CN2CCCC(C(=O)Nc3cccc(-n4cccn4)c3)C2)c1 (stereo not drawn) | -56.3
71 | Clc1ccc(-c2csc(N3CCc4ccccc4C3)n2)cc1 | 14.3
72 | O=C(O)Cc1sc(Nc2ccccc2)nc1-c1ccc(Cl)cc1 | 14.6
73 | CSc1cccc(N2CC(C(=O)NCCC3=CCCCC3)CC2=O)c1 (stereo not drawn) | 14.1
74 | COC(=O)Nc1ccc(S(=O)(=O)NCCCCCC(=O)O)cc1 | -1.56
75 | CCCCN(CCCC)CC(O)COc1ccccc1Br.Cl (stereo not drawn) | -40.6
76 | COc1ccc(N2CCN(c3c(S(=O)(=O)c4ccccc4)cnc4ccc(OC)cc34)CC2)cc1 | -17.7
77 | C=CCN1C(=O)c2ccc(C(=O)N(C)CC(=O)Nc3ccc(Br)cc3C)cc2C1=O | -52.5
78 | COc1ccc(C(=O)C2CCN(C(=O)c3ccc(C)cc3)CC2)cc1 | -66.3
79 | O=C(CSc1ccc(Cl)cc1)Nc1ccccc1N1CCN(C(=O)c2ccccc2)CC1 | -14.9
80 | CCn1c(=O)c(C(=O)CN2CC(C)OC(C)C2)c(N)n(Cc2ccccc2)c1=O (stereo not drawn) | -32.6
81 | CN(c1ccc(OCC(=O)N2CCN(c3ccc(F)cc3)CC2)cc1)S(=O)(=O)c1cccs1 | -58.7
82 | Cc1cnc(NC(=O)CSc2nnc(-c3cccs3)n2C)s1 | -59.4
83 | CCCCCn1c(=NC(C)=O)c(C#N)cc2c(=O)n3ccccc3nc21 | -43
84 | Br.COC(=O)CN1C2=NCCCN2c2ccccc21 | -11.8
85 | COc1cc(C(CC(=O)N2CCCC2)c2c(OC)cc(OC)c3ccc(=O)oc23)cc(OC)c1OC (stereo not drawn) | 2.42
86 | COc1ccc(C(=O)N/C(=C\c2ccco2)C(=O)NCc2cccnc2)cc1 | -66.7
87 | O=Cc1coc2ccc3ccccc3c2c1=O | 14.5
